Only some compounds are listed: those with a hit (about 5.9% of all), similar ones and a draw of the others.
VP16 counter = inhibits Gal4-VP16 luciferase reporter, ROR gamma counter-screen; 3.5% of 310,000 active; Drosophila S2 Gal4-VP16 UAS-luciferase, luminescence, 20 h; Potency, µM (doses to about 53.6 µM), most hits filed as inhibitors;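 note: Gal4-VP16 expression switched on by copper sulfate through the metallothionein promoter; nearly all actives have a fitted effect of over 50% in size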
GLP1R cytotox = cytotoxic in the GLP-1 receptor inverse agonist counter-screen; HEK293 cAMP-luciferase reporter cells, luminescence, 24 h; Potency, µM (highest dose often 38.3 µM), actives largely listed as inhibitors; 0.13% of 410,000 active; AID 624418;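 note: loss of luciferase light is scored as toxicity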
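To flag toxic compounds, the library was rerun on cells for 24 hr at 37 deg C and 5% CO2. Viability-linked luminescence was captured 12 min after adding luciferase detection reagent.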
RORgamma inh = blocks mouse ROR gamma transcriptional activity; P51450; Drosophila S2 Gal4-RORgamma UAS-luciferase reporter, 20 h; Potency, µM (titrated, usually from 53.6 µM), actives largely listed as inhibitors; 5.4% of 310,000 active; note: nearly all actives have a fitted effect of over 60% in size
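A Gal4/UAS one-hybrid system in insect cells: metallothionein-promoter Gal4–ROR gamma fusion plus Photinus luciferase reporter. Copper sulfate 700 uM final, 20 hr ambient incubation, luminescent detection after 10 min with reagent.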
GLP1R ag = agonists of human GLP-1 receptor. P43220. HEK293 GLP-1R CRE-luciferase, luminescence, 4-6 h; cells express a hypersensitive GLP-1R form. Potency, µM (highest dose often 45.6 µM), usual class: activators. 0.007% of 380,000 active. AID 624172
Target sequence (P43220 whole entry, looked up): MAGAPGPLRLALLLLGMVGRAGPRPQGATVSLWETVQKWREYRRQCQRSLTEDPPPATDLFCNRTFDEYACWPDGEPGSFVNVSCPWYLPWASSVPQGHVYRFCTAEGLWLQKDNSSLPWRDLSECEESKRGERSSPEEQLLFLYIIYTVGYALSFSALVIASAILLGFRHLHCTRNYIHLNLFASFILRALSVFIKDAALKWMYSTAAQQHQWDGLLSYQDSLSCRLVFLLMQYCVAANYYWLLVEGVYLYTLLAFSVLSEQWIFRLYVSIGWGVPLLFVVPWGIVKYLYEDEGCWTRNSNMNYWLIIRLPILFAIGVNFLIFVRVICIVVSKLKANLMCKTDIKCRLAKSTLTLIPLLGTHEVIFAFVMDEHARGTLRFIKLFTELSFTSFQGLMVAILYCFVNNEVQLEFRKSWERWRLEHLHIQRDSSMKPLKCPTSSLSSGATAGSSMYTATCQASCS
GLP1R inv ag = inverse agonists of human GLP-1 receptor. 1.6% of 410,000 active. HEK293 GLP-1R CRE-luciferase, luminescence, 24 h; GLP-1R form is constitutively active. Potency, µM (titrated, usually from 38.3 µM), hits mostly inhibitors. AID 624417; note: nearly all actives have a fitted effect of over 55% in size
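qHTS in 1536-well format: reporter HEK293 cells expressing constitutive GLP-1R activity in DMEM + 10% Nu serum, 24 hr with compounds at 37 deg C, luminescence read after 12 min with detection reagent.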
Each line names hits and unclear results; the compound was inactive in the other large screens. Calls come from the whole dose curve; as a rule, active = well fitted curve in the direction sought with a large enough effect; inconclusive = small, poorly fitted or top-dose-only effect, or another doubt; inactive = no such curve, though single readings can be large; an effect the other way counts as inactive or inconclusive.

CC(=O)C1=C(c2cccc([N+](=O)[O-])c2)N(C(C)=O)n2c(C)nnc2S1	VP16 counter inconclusive, RORgamma inh 5µM, GLP1R inv ag inconclusive
COC(=O)C1CCN(C(c2ccccc2)c2sc3nc(-c4ccco4)nn3c2O)CC1 (stereo not drawn)	none (no result: VP16 counter, RORgamma inh, GLP1R ag)
CC(CNC(=O)c1cccnc1)NC(=O)c1cccnc1 (stereo not drawn)	none (no result: GLP1R cytotox, GLP1R inv ag)
O=C(CCS(=O)(=O)c1ccc(F)cc1)Nc1nc(-c2ccccn2)cs1	GLP1R cytotox inconclusive, RORgamma inh 10µM, GLP1R inv ag inconclusive
CC12CC3CC(C)(C1)CC(C(=O)NC(=S)N1CCCCC1)(C3)C2	VP16 counter inconclusive, RORgamma inh 0.45µM, GLP1R inv ag inconclusive
CCCOc1ccc(C2c3c(oc4ccccc4c3=O)C(=O)N2c2nnc(C(C)C)s2)cc1 (stereo not drawn)	none (no result: VP16 counter, RORgamma inh, GLP1R ag)
CCc1ccc(OCC(=O)NC(NC(=S)Nc2ccc(C)cc2C)C(Cl)(Cl)Cl)cc1 (stereo not drawn)	VP16 counter inconclusive, GLP1R cytotox inconclusive, RORgamma inh 10µM, GLP1R inv ag 5.01µM
COC(=O)c1ccccc1NC(=S)NC(=O)c1cccc2ccccc12	VP16 counter 17.8µM, RORgamma inh 4.47µM
N#CCCN(CC#Cc1ccccc1)OCc1ccccc1	none (no result: GLP1R cytotox, GLP1R ag, GLP1R inv ag)
COc1cccc2sc(Nc3nc(-c4ccccn4)cs3)nc12	RORgamma inh 0.045µM (no result: VP16 counter, GLP1R cytotox, GLP1R ag, GLP1R inv ag)
CCOc1ccccc1NC(=S)N1CCCc2ccccc21	GLP1R inv ag inconclusive
CN1CCN(c2ncc3nc(-c4ccccc4)c(=O)n(CCC#N)c3n2)CC1	none (no result: GLP1R cytotox, GLP1R ag, GLP1R inv ag)
C=Cc1ccc(C=C)cc1	none (no result: GLP1R cytotox, GLP1R ag, GLP1R inv ag)
COc1cccc(CNC(=S)NC2CC2)c1	RORgamma inh 10µM
Cc1noc(C)c1-c1ccc2ncnc(N3CCOCC3)c2c1	none (no result: GLP1R cytotox, GLP1R ag, GLP1R inv ag)
CCn1cc(C(=O)O)c(=O)c2cc(F)c(N3CCN(C(=S)NC(=O)c4cc(OC)cc(OC)c4)CC3)cc21	VP16 counter 6.3µM, RORgamma inh 2.5µM
C=CCn1c(-c2ccoc2C)n[nH]c1=S	VP16 counter inconclusive, RORgamma inh inconclusive
CN1CCC(N(C)C(=O)/C=C/c2cn(-c3ccccc3)nc2-c2cccs2)CC1	GLP1R cytotox inconclusive, RORgamma inh inconclusive, GLP1R inv ag 5.6µM
Cc1ccc(-c2nc(C)c(CCNS(=O)(=O)c3ccccc3F)s2)cc1	none (no result: VP16 counter, RORgamma inh)
COC(=O)NC(c1cccs1)C(C(C)=O)C(=O)OC (stereo not drawn)	none (no result: GLP1R cytotox, GLP1R ag, GLP1R inv ag)
COc1ccc(NC(=S)NC(NC(=O)c2ccc(Cl)cc2Cl)C(Cl)(Cl)Cl)c([N+](=O)[O-])c1 (stereo not drawn)	GLP1R cytotox inconclusive, RORgamma inh inconclusive, GLP1R inv ag 10µM
S=c1[nH]nc(COc2ccccc2)n1/N=C/C(Cl)=C/c1ccccc1	VP16 counter inconclusive, RORgamma inh 7.9µM, GLP1R inv ag inconclusive
COc1ccc(C(=O)CC2(O)C(=O)N(Cc3ccccc3)c3ccc(Br)cc32)cc1 (stereo not drawn)	GLP1R inv ag inconclusive (no result: VP16 counter, RORgamma inh, GLP1R ag)
CC1(C)C2CC=C(/C=N/NC(=O)c3ccccc3O)C1C2 (stereo not drawn)	VP16 counter inconclusive, GLP1R cytotox inconclusive, RORgamma inh 8.9µM
CC(=O)c1ccc(OCc2cc(C(=O)N(C)CCOc3ccc(C)cc3)no2)cc1	VP16 counter inconclusive, GLP1R inv ag 10µM
COc1ccc(-c2nc3sc(CCNC(=O)C(=O)Nc4cccc(NC(C)=O)c4)c(C)n3n2)cc1	none (no result: VP16 counter, RORgamma inh, GLP1R ag)
Cc1cc(C)c2oc(-c3cccc(NC(=O)COc4ccccc4Cl)c3C)nc2c1	none (no result: VP16 counter, RORgamma inh, GLP1R ag)
COC(=O)c1cc(=O)n(CCc2ccc(OC)c(OC)c2)c(=Nc2ccc(F)c(Cl)c2)s1	VP16 counter inconclusive, RORgamma inh 18µM, GLP1R inv ag inconclusive
Nc1nc(F)nc2c1ncn2[C@@H]1O[C@H](COP(=O)(O)O)[C@@H](O)[C@@H]1O	none (no result: VP16 counter, GLP1R cytotox, RORgamma inh, GLP1R inv ag)
CCOc1ccc(CNC(=O)CN2N=C(c3ccccc3)CCC2=O)cc1OC	none (no result: VP16 counter, RORgamma inh, GLP1R ag)
CCOc1ccccc1/C=N/Nc1nc(C)cc(=O)[nH]1	none
CNc1nc(OC)nc(N(C#N)CN2C(=O)c3ccccc3S2(=O)=O)n1	none
CCC1Oc2ccc(C)cc2N(CC(=O)NCc2cccc(OC)c2)C1=O (stereo not drawn)	VP16 counter 22µM, RORgamma inh inconclusive
Cc1cccc(NC(=O)c2ccccc2-c2ccccc2)c1	none
COc1ccc(Cn2ccc3nc(C)c(C(=O)NCc4ccc(SC)cc4)cc3c2=O)cc1	none (no result: VP16 counter, RORgamma inh, GLP1R ag)
COc1ccc(/C=C/C(=O)Nc2cccc(C(C)=O)c2)cc1	VP16 counter 6.3µM, RORgamma inh 3.2µM
CCCN1C(=O)CC(c2ccco2)Sc2ccccc21 (stereo not drawn)	VP16 counter inconclusive, RORgamma inh 16µM
COC(=O)c1ccccc1NC(=S)NC(=O)c1ccc2ccccc2c1	VP16 counter inconclusive, RORgamma inh inconclusive
CCc1ccc(NC(=O)COc2ccc(/C=C(/C#N)c3nc4ccccc4[nH]3)cc2OC)cc1	VP16 counter 3.2µM, RORgamma inh 2.8µM, GLP1R inv ag inconclusive
CC(C(=O)Nc1ccccc1-c1ccccc1)N1CCCCC1 (stereo not drawn)	GLP1R inv ag 10µM
Cc1nc(-c2ccc(C)c(S(=O)(=O)N3CCC(C(=O)Nc4ccc(Cl)cc4)CC3)c2)no1	GLP1R inv ag 10µM (no result: VP16 counter, RORgamma inh, GLP1R ag)
CC1(C)OC[C@@H]2O[C@@]3(C(=O)O)OC(C)(C)O[C@@H]3[C@@H]2O1	none (no result: GLP1R cytotox, GLP1R inv ag)
COc1ccc(/C=C/C(=O)NC(=S)NN2CCCCC2c2cccnc2)cc1OC (stereo not drawn)	VP16 counter 16µM, RORgamma inh 13µM
Cc1[nH]n(-c2ncc(-c3ccc(Cl)cc3)s2)c(=O)c1C(c1ccc(Cl)cc1)C(C#N)C#N (stereo not drawn)	VP16 counter inconclusive, RORgamma inh 14µM, GLP1R inv ag inconclusive
Cc1cc(C)n2nc(SCC(=O)c3cc(C)n(-c4cc(C)on4)c3C)nc2n1	VP16 counter 3.98µM
CCCC(=O)OCC(=O)NCc1ccc(Cl)cc1	none
O=[N+]([O-])c1ccccc1/C=C/C=N/n1c(-c2ccccc2)n[nH]c1=S	RORgamma inh 6.3µM
CC(C)Cc1ccc(C(C)C(=O)OCC(=O)c2c[nH]c3ccccc23)cc1 (stereo not drawn)	VP16 counter 18µM, RORgamma inh inconclusive, GLP1R inv ag inconclusive
COc1ccc(OCCCC(=O)Nc2nc(-c3ccccn3)cs2)cc1	GLP1R cytotox inconclusive, RORgamma inh 10µM, GLP1R inv ag inconclusive
COc1cccc(/C=C/C(=O)Nc2cccc(C(C)=O)c2)c1OC	VP16 counter inconclusive, RORgamma inh 1.4µM
c1ccc(-c2ccc(-c3nc(-c4ccccn4)no3)cc2)cc1	VP16 counter 1.4µM, RORgamma inh 2.5µM
CCOC(=O)CCN1C(=O)[C@H]2[C@H]3[C@H](O)[C@H](O)C/C(=N/OCC(C)C)[C@H]3CC[C@@H]2C1=O	none (no result: GLP1R cytotox, GLP1R ag, GLP1R inv ag)

Screening results from PubChem BioAssay.
